# What was measured:
# Assay in all cases: pooled miR-30 sensor sort-seq; sequence = guide strand
# Details in all cases: shRNA
# ABHD14B = target: ABHD14B
# ABHD14A = target: ABHD14A
# ABCG2 = target: ABCG2
# ABHD8 = target: ABHD8
# ABCD4 = target: ABCD4
# ACSL3 = target: ACSL3
# ACSM5 = target: ACSM5
# ACSM2B = target: ACSM2B
# ACTL6A = target: ACTL6A
# ACSM2A = target: ACSM2A
# ADAD1 = target: ADAD1
# ADAM19 = target: ADAM19
# ADRA1D = target: ADRA1D
# ADORA2B = target: ADORA2B
# ADRA2B = target: ADRA2B
# Further: reference of the scale not given here.
sequence,measurement,setting,value
TGGACTGATCACAACCGGGGGG,sensor-assay potency score (higher = more potent),ABHD14B,-0.281
TGCATTGCGTAGCTTCACCACA,sensor-assay potency score (higher = more potent),ABHD14A,-1.6
AACATCATCTTGTACCACGTAA,sensor-assay potency score (higher = more potent),ABCG2,-0.468
TCTGTGACAGTAGCTGCAGTGT,sensor-assay potency score (higher = more potent),ABHD14A,-1.16
TATAATACTTGGTAACATCCTC,sensor-assay potency score (higher = more potent),ABCG2,0.377
AAAGCTGGTCTGACCCATGGGG,sensor-assay potency score (higher = more potent),ABHD14B,-0.273
TTCAGGTGCTCAAAGCTGGTCT,sensor-assay potency score (higher = more potent),ABHD14B,-0.558
TTTGTCCAGGTAACAGGGGTGC,sensor-assay potency score (higher = more potent),ABHD14B,-1.14
TGAGATTGACCAACAGACCTGA,sensor-assay potency score (higher = more potent),ABCG2,0.275
TTGATTTTGTCAGTGCAGATGG,sensor-assay potency score (higher = more potent),ABHD14B,-0.728
TAGCGCTTGAAGATTGCTCGCA,sensor-assay potency score (higher = more potent),ABHD8,0.247
TTCAGCTTTTGTCTCTTTGTAG,sensor-assay potency score (higher = more potent),ABCG2,-0.298
TTCTATGAGTGGCTTATCCTGC,sensor-assay potency score (higher = more potent),ABCG2,-0.526
TTCTGCCAGGTCTCGGAGGAGA,sensor-assay potency score (higher = more potent),ABHD14B,-1.13
TAGCTTCACCACAGAGTGGTTG,sensor-assay potency score (higher = more potent),ABHD14A,-1.24
TGGTTTGTCCAGGTAACAGGGG,sensor-assay potency score (higher = more potent),ABHD14B,-0.958
TTGAAGACTGTGATCTTCTTCT,sensor-assay potency score (higher = more potent),ABCG2,0.497
TGCGATGACAACGTAACTCAGG,sensor-assay potency score (higher = more potent),ABCD4,-0.631
TCCATATACAATCAGAGCTGGA,sensor-assay potency score (higher = more potent),ABHD14B,-1.62
TCGAGCCAGGATGTGGTCCAGC,sensor-assay potency score (higher = more potent),ABHD14A,-1.4
TAATATTTCTTTCTCAACTGGT,sensor-assay potency score (higher = more potent),ABCG2,0.563
TTACCAAATATTCTTCGCCAGT,sensor-assay potency score (higher = more potent),ABCG2,-1.15
TAAGGGTTGGAGTCTTCACAGC,sensor-assay potency score (higher = more potent),ABHD14A,-1.08
TAACTCTTGAATGACCCTGTTA,sensor-assay potency score (higher = more potent),ABCG2,-0.548
GAGGTCTGTACCACAGTCGGGC,sensor-assay potency score (higher = more potent),ABHD14A,-1.45
TTTAAAGTCTTCTTCTCTGTTT,sensor-assay potency score (higher = more potent),ABCG2,-0.358
TACGACTGTGACAATGATCTGA,sensor-assay potency score (higher = more potent),ABCG2,0.524
CTGGTCTCCATATACAATCAGA,sensor-assay potency score (higher = more potent),ABHD14B,-2.16
TAGAAGAGTCGGGCAAAGGAGA,sensor-assay potency score (higher = more potent),ABCD4,-1.06
TCACCTTGTGCACTAGGTCTGG,sensor-assay potency score (higher = more potent),ABHD8,-0.472
TAGTTGGCAGCATTGATTTTGT,sensor-assay potency score (higher = more potent),ABHD14B,-0.754
TAGTAGACGAGGGTGAACGGGG,sensor-assay potency score (higher = more potent),ABCD4,-0.612
TGAGTGGGAGCACCTCGCGGTA,sensor-assay potency score (higher = more potent),ABHD14A,-1.68
ATAGTTGGCAGCATTGATTTTG,sensor-assay potency score (higher = more potent),ABHD14B,-0.758
ATGGCCTGCATTGCGTAGCTTC,sensor-assay potency score (higher = more potent),ABHD14A,-1.76
TTGCGTAGCTTCACCACAGAGT,sensor-assay potency score (higher = more potent),ABHD14A,0.297
TCCATGAAGCAGCACCACCTCC,sensor-assay potency score (higher = more potent),ABHD14A,-1.75
TTGAGTGGGAGCACCTCGCGGT,sensor-assay potency score (higher = more potent),ABHD14A,0.0609
TTTGTCTCTTTGTAGAAGGAGG,sensor-assay potency score (higher = more potent),ABCG2,-1.31
TGCTTCAGGTGCTCAAAGCTGG,sensor-assay potency score (higher = more potent),ABHD14B,-0.768
TTGCTGAAATAGCAGCTTCGGA,sensor-assay potency score (higher = more potent),ACSL3,-0.935
TTGAAGAATTGATCACATCGTC,sensor-assay potency score (higher = more potent),ACSM5,0.691
ATACTGTCCAAGAATAACCTTT,sensor-assay potency score (higher = more potent),ACSL3,-0.208
TAACTTTGGCATCAACTCGGGG,sensor-assay potency score (higher = more potent),ACSM5,-0.74
TTGTCTCGAAGTTTGGTTCGTT,sensor-assay potency score (higher = more potent),ACSM2B,0.313
TTTCTCAGACACCAGTAGCTTA,sensor-assay potency score (higher = more potent),ACSM2B,-0.818
TTTGCTCTAGTATTCCACGGTG,sensor-assay potency score (higher = more potent),ACTL6A,-0.0557
TTAATGTAGAGAGTGCGGCTGG,sensor-assay potency score (higher = more potent),ACSM2B,0.202
TTGGCTGCTGTCTTGTCGGGAT,sensor-assay potency score (higher = more potent),ACSM2B,-0.364
TTGAATTTACAGGCTTTGCTTT,sensor-assay potency score (higher = more potent),ACSL3,-0.455
TTGATTTTCATTGTCTTGGAAA,sensor-assay potency score (higher = more potent),ACSM2B,-0.899
TCATGGGACAGGAACTGCGAGG,sensor-assay potency score (higher = more potent),ACSM2A,-1.14
TTAATGATATCATCTGCCCGTC,sensor-assay potency score (higher = more potent),ACSM2B,-0.544
TGACTTCGCAATTTACTCCTTT,sensor-assay potency score (higher = more potent),ACSM5,-0.271
TAACCTGTACATCATAACAGGA,sensor-assay potency score (higher = more potent),ACSM2B,-0.501
ATAACCTGTACATCATAACAGG,sensor-assay potency score (higher = more potent),ACSM2B,-1.03
AGAATTGATCACATCGTCGTTT,sensor-assay potency score (higher = more potent),ACSM5,-0.999
TGACTTCACATGCTGCTGCAGC,sensor-assay potency score (higher = more potent),ACSM2B,-0.423
TTGATCTCTGCTCCTGTGCCAT,sensor-assay potency score (higher = more potent),ACSM5,-0.903
TTGTGTTTCCTGATAACCCCTT,sensor-assay potency score (higher = more potent),ACTL6A,0.282
TTGTAGTCCCACACTTCGGAAA,sensor-assay potency score (higher = more potent),ACSL3,-1.33
TATCTTTCTTGGGTACTTGTAT,sensor-assay potency score (higher = more potent),ACSM2B,-0.285
TTGGGTACTTGTATGGGGCTGT,sensor-assay potency score (higher = more potent),ACSM2B,0.442
TTTCATTGTCTTGGAAACCATG,sensor-assay potency score (higher = more potent),ACSM2B,-1.14
TTTGACATCTTTAGGGTCGAAG,sensor-assay potency score (higher = more potent),ACSM5,-1.09
TTGATCACATCGTCGTTTCTTC,sensor-assay potency score (higher = more potent),ACSM5,0.51
TACTCCTTTGGATCTTTCCAGA,sensor-assay potency score (higher = more potent),ACSM5,-1.3
TACTAGTGGAAGATTCTTCAAA,sensor-assay potency score (higher = more potent),ACSL3,-0.312
TAATTTTTGAAGACTGATCTGC,sensor-assay potency score (higher = more potent),ACSL3,0.522
ATGATCTGTACATCATAACAGG,sensor-assay potency score (higher = more potent),ACSM2A,-1.32
TTTTCTTGTCTTGACTCGGAGA,sensor-assay potency score (higher = more potent),ACSL3,-0.78
TTTGATTTCACAGCAAACTAAT,sensor-assay potency score (higher = more potent),ACSL3,-0.867
ATAACTTTGGCATCAACTCGGG,sensor-assay potency score (higher = more potent),ACSM5,-0.475
TTGTCTCGAAGCTTGGCTCGTT,sensor-assay potency score (higher = more potent),ACSM2A,0.119
TTGAAGAAACAGAAGGGCCGAG,sensor-assay potency score (higher = more potent),ACSM5,-0.0546
TCCTGCTGTAGCAACATCCGGT,sensor-assay potency score (higher = more potent),ACSM2B,-0.567
TCCACTTGATCTCTGCTCCTGT,sensor-assay potency score (higher = more potent),ACSM5,-0.0695
TAAACTGGAAATACCCATCTTC,sensor-assay potency score (higher = more potent),ACSM2B,0.528
TACAGCTCCACACCAGTCTGGT,sensor-assay potency score (higher = more potent),ACSM5,-0.482
TTGGTTCGTTGAATTTTCCCTG,sensor-assay potency score (higher = more potent),ACSM2B,0.266
TAGTTATCGTCTTTGTCGCTGG,sensor-assay potency score (higher = more potent),ADAD1,-0.46
TTTTCCGTGAACAATCTCCCAA,sensor-assay potency score (higher = more potent),ADAM19,-0.446
TTTCCGTGAACAATCTCCCAAA,sensor-assay potency score (higher = more potent),ADAM19,-0.808
TTGCGCTCGGTCATGATGGCTG,sensor-assay potency score (higher = more potent),ADRA1D,-0.179
TGCTGTAGTCGGCCAATTCGTA,sensor-assay potency score (higher = more potent),ADRA1D,-0.975
TTCTTCTCACGGGAGAACTTGA,sensor-assay potency score (higher = more potent),ADRA1D,-1.13
TTGGTGACGGTCTGCAGGTGGC,sensor-assay potency score (higher = more potent),ADRA1D,-1.18
TTGGTGGCACTGTCTTTACTGT,sensor-assay potency score (higher = more potent),ADORA2B,-1.19
TAGAAGGAGCACACGGAGGAGA,sensor-assay potency score (higher = more potent),ADRA1D,-0.379
TTGGCGCGCAGCTGGGTCGTGG,sensor-assay potency score (higher = more potent),ADRA1D,-1.53
TGACAAGCAGGTTACCTGCCAC,sensor-assay potency score (higher = more potent),ADRA1D,-0.511
TCATCTTAGACTGTTGCCGAGG,sensor-assay potency score (higher = more potent),ADRA2B,-0.739
TTTTCCACCATAAACAAGGCAG,sensor-assay potency score (higher = more potent),ADORA2B,-0.459
TTGGCCGCTTTCTTCTCACGGG,sensor-assay potency score (higher = more potent),ADRA1D,-0.602
TACGGTGGCGCTCAGCAGCAGG,sensor-assay potency score (higher = more potent),ADRA1D,-1.13
TAACTTGAAATAGTGATTCTGT,sensor-assay potency score (higher = more potent),ADRA2B,0.986
TTAGAATCCATTCAAGCTGTTG,sensor-assay potency score (higher = more potent),ADORA2B,-0.667
ATGCGCAGCACCACCTCGGAGG,sensor-assay potency score (higher = more potent),ADRA1D,-1.52
TAGATGAGCGGGTTCACGCAGC,sensor-assay potency score (higher = more potent),ADRA1D,-0.546
TTTGTCAATCCTTGGAGCCTAC,sensor-assay potency score (higher = more potent),ADORA2B,-0.74
TTCGAGTGTCCGTTGACCTCTC,sensor-assay potency score (higher = more potent),ADRA2B,0.0234
TTCATTCGTGGTTCCATCCCAG,sensor-assay potency score (higher = more potent),ADORA2B,-0.119
TAGGGACACAGCCTCCACCTCT,sensor-assay potency score (higher = more potent),ADRA1D,-1.05
TAGTTGGTGACGGTCTGCAGGT,sensor-assay potency score (higher = more potent),ADRA1D,-0.977
TTGGCGATCAGGTAGATGCGCA,sensor-assay potency score (higher = more potent),ADRA2B,-0.201
TGAGAGGATGACAAGCAGGTTA,sensor-assay potency score (higher = more potent),ADRA1D,-0.372
TAGTCGGCCAATTCGTAGGCCT,sensor-assay potency score (higher = more potent),ADRA1D,-0.797
TAAATATATTTGTCAATCCTTG,sensor-assay potency score (higher = more potent),ADORA2B,-0.669
TACCGCAGAAGCGCTCGTCAGG,sensor-assay potency score (higher = more potent),ADRA1D,-1.24
TCCCACTCTTGACATCTGCTTG,sensor-assay potency score (higher = more potent),ADORA2B,-0.99
TTCACAATGAAAACCAGCCGTG,sensor-assay potency score (higher = more potent),ADORA2B,-0.942
TACCGGTCCACGGAGATGGTGC,sensor-assay potency score (higher = more potent),ADRA1D,-1.15
TTAAAAACAAAAGAGTCTGTTA,sensor-assay potency score (higher = more potent),ADORA2B,-0.121
TTTTGTGAAAAGTGTAGCGGAA,sensor-assay potency score (higher = more potent),ADORA2B,0.0237
TTCAGCTGCGGGAACAAGGAGC,sensor-assay potency score (higher = more potent),ADRA1D,-0.905
ATAGTTGGTGACGGTCTGCAGG,sensor-assay potency score (higher = more potent),ADRA1D,-1.13
AAGAAGAAAGGGAACCAGCAGA,sensor-assay potency score (higher = more potent),ADRA1D,-0.303
TATATTTGTCAATCCTTGGAGC,sensor-assay potency score (higher = more potent),ADORA2B,-0.159
ATAACAGGGTTCAGTGAGCTGT,sensor-assay potency score (higher = more potent),ADRA2B,-0.793
TTGACAACTGAATTGGCATGTG,sensor-assay potency score (higher = more potent),ADORA2B,-0.143

# Source: the OligoGym collection
